# Screening data as filed in PubChem BioAssay.
# CYP2C9 inhib: inhibitors of human CYP2C9. P11712. CYP2C9 Supersomes, luciferin-H conversion, luminescence. inhibition, % at 5 µM. actives 20% (n = 96,000);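 active = blocking of liver enzyme CYP2C9 beyond about 50% at 5 µM, limit read from the data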
# CYP2C19 activ: activators of human cytochrome P450 2C19 | AID 1025 | recombinant CYP2C19, luciferin-H EGE luminescence; hits give high values; 0 = fully inhibited enzyme, 1 = untreated enzyme | 96,000 tested, under 10 active | P33261 | activation factor at 5 µM;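 active = activation factor of at least 2 at 5 µM in the primary screen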;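 note: 0 = wells with 2.5 mM tranylcypromine and 1 = vehicle-only wells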
# Cav3 T inh: blocks human Cav3.2 T-type calcium channel. B-score at 10 µM. Cav3.2-expressing cells, Fluo-4 calcium fluorescence FDSS; hits give low values. actives 4% (n = 100,000). O95180;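 active = single-dose well whose peak fluorescence ratio is a statistical outlier from its plate by either plate-standardised score or position-corrected B-score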
# CYP2C19 inh: inhibitors of human CYP2C19; P33261; CYP2C19 Supersomes, luciferin-H EGE luminescence, 30 min; inhibition, % at 5 µM; actives 21% (n = 96,000); AID 778;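 active = CYP2C19 inhibition above a set limit at 5 µM in the primary screen, cut at about 50% in these data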;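 note: plate controls were negative control wells for no effect and 2.5 mM tranylcypromine positive control for full effect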
# CYP2C9 activ: CYP2C9 (human) activation. P11712. recombinant CYP2C9, luciferin-H conversion, luminescence; hits give high values; factor 1 = untreated enzyme, 0 = blocked. activation factor at 5 µM. actives 1.4% (n = 96,000). AID 1024;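 active = activation factor of 2 or more for CYP2C9 at a 5 µM dose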;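 note: 0 = sulfaphenazole-blocked wells and 1 = vehicle-only wells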
# * = called active by the depositor; / = not tested or not shown. In the library only some 27% were active in any assay of this set; here they are far more common.
SMILES,CYP2C9 inhib,CYP2C19 activ,Cav3 T inh,CYP2C19 inh,CYP2C9 activ
O=C(NCC(=O)N(CCc1ccccc1)C(C(=O)NC1CCCC1)c1cccnc1)c1ccco1 (stereo unspecified),52*,0.5,-0.35,54*,0.5
O=c1ccc2cc(S(=O)(=O)N3CCOCC3)ccc2o1,7,0.8,-0.035,22,0.9
Cc1cc(C)cc(NC(=S)N2CCC(c3nc4ccccc4s3)CC2)c1,-2,1,-0.2,-1,1
Cc1nn(-c2ccccc2)c(N)c1C(O)(CSc1nccn1C)C(F)(F)F (stereo unspecified),87*,0.1,/,93*,0.1
O=C(c1ccccc1F)N(Cc1ccccc1)C1CCS(=O)(=O)C1 (stereo unspecified),8,0.7,1.4,32,0.9
COc1ccccc1OCCSc1nnnn1-c1ccc(C)cc1,23,0,-5*,99*,0.8
Clc1ccc(-c2nc(-c3ccccn3)no2)cc1Cl,-8,0.9,0.34,13,1.1
COc1ccc(OCCCSc2ncccn2)cc1,22,0.4,-0.12,64*,0.8
O=S(=O)(Nc1ccc2c(c1)nc1n2CCOC1)c1ccc(Cl)cc1,73*,0.5,-0.61,49,0.3
Cc1nnc(SCC(=O)N2CCCCC2)s1,/,/,0.14,/,/
Cn1cnnc1SCC(=O)N1CCc2ccccc21,-14,1,-0.033,-2,1.1
Cc1cc(NC(=O)COC(=O)CCC(=O)c2ccc(F)cc2)no1,16,0.9,0.41,8,0.8
O=C(Nc1nnc(C2CC2)o1)c1ccc(S(=O)(=O)N2CCCc3ccccc32)cc1,95*,0.9,/,6,0.1
O=C(NCc1ccco1)Nc1ccc(Br)cc1Cl,53*,0.5,-0.83,47,0.5
CS(=O)(=O)N(CC(=O)NCc1cccnc1)Cc1ccc(Cl)cc1,54*,0,0.8,97*,0.5
CCOC(=O)c1cnc(SC)nc1Oc1cccc(NS(=O)(=O)c2ccccc2)c1,82*,0.8,-2.5,18,0.2
CC(C)(C)[C@H]1C=C(C(=O)NCc2nc3ccccc3[nH]2)O[C@@H](OCc2ccc(CO)cc2)C1,/,/,-1.2,/,/
O=C(Nc1ccccc1F)c1ccc(-n2cncn2)nc1,69*,0,/,97*,0.3
O=C(Cc1ncc(C(F)(F)F)cc1Cl)Nc1ccc(F)cc1,10,0.1,/,91*,0.9
O=C1N/C(=N\N=C\c2cccnc2)SC1Cc1ccc(SC(F)F)cc1 (stereo unspecified),53*,1,-0.52,2,0.5
COc1ccccc1NC(=S)NCCc1c[nH]c2ccccc12,-135,0.1,-0.75,86*,2.4*
N#CC1=C(N)SC(N)=C(C#N)C1Cc1ccccc1,34,0.5,-1.1,46,0.7
COC(=O)CCCC1=CC2=C(c3ccccc3)C(=O)C(C)(OC(=O)C3CCCC3)C(=O)C2=CN1Cc1ccc(OC)cc1 (stereo unspecified),/,/,-0.02,/,/
O=C(Cn1cnc2c(cnn2-c2ccc(Cl)cc2)c1=O)NCC1CCCO1 (stereo unspecified),8,1,-0.99,0,0.9
CC(CC(=O)Nc1nncs1)c1ccccc1 (stereo unspecified),/,/,-0.52,/,/
SMILES,CYP2C9 inhib,CYP2C19 activ,Cav3 T inh,CYP2C19 inh,CYP2C9 activ
O=C(Nc1cccc(Cl)c1Cl)c1ccc(-c2ccccc2)cc1,-36,0.9,/,6,1.4
Cc1ccc(OCC(O)CN2C(=O)NC(C)(C)C2=O)cc1 (stereo unspecified),/,/,-0.23,/,/
CC(C)COc1ccc(CNC(=S)NCc2ccccc2)cc1,19,0.9,-5.6*,7,0.8
COc1ccc(CCN2CC34C=CC(O3)C(C(=O)NCc3ccccc3)C4C2=O)cc1OC (stereo unspecified),49,1,-0.087,3,0.5
Cc1cc(C)cc(C(=O)NC(CC(N)=O)c2ccc(NC3CCCCC3)c([N+](=O)[O-])c2)c1 (stereo unspecified),/,/,1.1,/,/
CCC(=O)N1c2ccc(S(=O)(=O)CCC(=O)NCCC3=CCCCC3)cc2CC1C (stereo unspecified),61*,0.8,0.94,21,0.4
O=C(NCc1ccco1)c1cnn2c1NC(c1ccc(Br)cc1)CC2C(F)(F)F (stereo unspecified),87*,0.3,-4.5,66*,0.1
CCOC(=O)c1cc2sccc2n1CC(=O)c1ccc2c(c1)OCCO2,96*,0.1,-1.2,93*,0
